Bioassay records (PubChem)
KDM5B inhibitor: blocks human KDM5B histone demethylase activity; Q9UGL1; KDM5B demethylase, FDH-coupled NADH fluorescence (FDH is formaldehyde dehydrogenase); Potency, µM (doses to about 57.7 µM), actives largely listed as inhibitors; 220,000 tested, 2.6% active; AID 1347165; further: nearly all actives have a fitted effect of over 70% in size
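Coupled FDH/NAD⁺ fluorescence readout. KDM5BΔAP 200 nM final; compound titration, 10 min RT preincubation; substrate mix 12.5 µM H3K4me3, 25 µM 2-OG, 50 µM Fe(II), 100 µM ascorbate, 0.25 mM NAD⁺, 0.25 U/mL FDH; ΔRFU over 30 min.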
IP6K1 inh: blocks human inositol hexakisphosphate kinase 1; activity change, % (series mostly up to about 58 µM); Q92551; IP6K1 kinase, ADP-Glo luminescence, 2 h; active compounds read low; AID 1645851; 140,000 tested, 0.81% active; in the data active means activity change below about -25%
Target sequence (Q92551 whole entry, looked up): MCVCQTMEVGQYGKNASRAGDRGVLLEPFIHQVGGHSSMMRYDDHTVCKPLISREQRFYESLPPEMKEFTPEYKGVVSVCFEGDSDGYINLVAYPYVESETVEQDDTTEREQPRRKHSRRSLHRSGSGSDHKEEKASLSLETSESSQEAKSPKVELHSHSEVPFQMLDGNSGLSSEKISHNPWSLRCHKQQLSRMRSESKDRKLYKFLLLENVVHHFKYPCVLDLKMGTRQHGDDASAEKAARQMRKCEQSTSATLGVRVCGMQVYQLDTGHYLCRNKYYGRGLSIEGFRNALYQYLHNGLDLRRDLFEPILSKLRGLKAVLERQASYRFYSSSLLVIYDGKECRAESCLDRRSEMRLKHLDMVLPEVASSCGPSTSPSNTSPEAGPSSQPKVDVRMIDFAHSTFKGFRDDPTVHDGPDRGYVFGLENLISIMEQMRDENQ
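ADP-Glo luminescence measures ADP made by human IP6K1 during a 2 h RT reaction with ATP/IP6 (mix at 1.3 mM/130 uM); top library doses 57.5 and 19.1 uM final.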
SNCA expr inhib: SNCA gene expression inhibition | HEK-293 SNCA-luciferase knock-in, luminescence, 24 h | Potency, µM (highest dose often 57.2 µM), hits mostly inhibitors | 140,000 tested, 0.17% active | AID 1671194; further: nearly all actives have a fitted effect of over 45% in size
HEK293 viab: counter-screen for SNCA expression inhibitors: cell viability; HEK-293-SNCA-luc viability, GF-AFC fluorescence, 24 h; Potency, µM (highest dose often 57.1 µM), most hits filed as cytotoxic; 150,000 tested, 0.12% active; AID 1671193; further: nearly all actives have a fitted effect of over 30% in size
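HEK-293-SNCA-luc cells (1500/well) plated 24 h, then exposed 24 h to a dilution series; GF-AFC added 30 min at 37C, fluorescence 405/540 nm; normalised to medium-only and DMSO wells, Hill fit.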
IP6K1 inh cnf: confirmation of human IP6K1 inhibitors | shares compounds with IP6K1 inh | Potency, µM (series often up to 49 µM), usual class: inhibitors | 1,200 tested, 13% active | recombinant IP6K1 kinase, ADP-Glo luminescence, 2 h; further: nearly all actives have a fitted effect of over 65% in size
Numbers stand for hits; 0 = inactive; ? = inconclusive; - = not tested or not shown; [ ] = another dose, or the depositor's remark. Most compounds without a hit are left out; they make up all but 2.9% or so of the library. Unless noted, the call rests on the fitted dose curve; in most records, active means well fitted curve in the direction sought with a large enough effect; inconclusive means small, poorly fitted or top-dose-only effect, or another doubt; inactive means no such curve, though single readings can be large; an effect the other way counts as inactive or inconclusive.

SMILES | KDM5B inhibitor | IP6K1 inh | SNCA expr inhib | HEK293 viab | IP6K1 inh cnf
COc1cc(OC)cc(C(=O)N2CCC(C(=O)O)CC2)c1 | 0 | - | - | - | -
O=C(NCc1cccc(Cl)c1)c1cc2c(s1)-c1ccccc1OC2 | ? | -26 | 0 | 0 | 0
O=S(=O)(c1ccccc1)c1nc(-c2cccs2)oc1N1CCCCC1 | ? | -36 | 0 | 0 | 0
O=C(COc1ccc(Cl)cc1)NCCc1csc(-c2ccncc2)n1 | 0 | - | - | - | -
COc1ccccc1OC1(C(=O)O)CCN(Cc2cnn(C)c2C)CC1 | ? | -29 | 0 | ? | 0
Cc1cccc(-c2nocc2CCC(=O)NC2CCN(Cc3ccccc3)CC2)c1 | 0 | 0 | 0 | 0 | -
FC(F)(F)c1ccccc1-c1nc(NCc2ccc(Cl)cc2)c2ccccc2n1 | - | - | - | - | 0
CCOC(=O)C1CCCN(C(=O)c2cn3cc(-c4ccccc4)sc3n2)C1 (stereo not drawn) | - | 0 | 0 | 0 | -
Cc1ccc(-c2nc(S(=O)(=O)c3ccc(C)cc3)c(N3CCCCC3)o2)cc1 | ? | -29 | 0 | 0 | ?
COc1ccc(CNC(=O)CSc2ncc3c(n2)-c2cc(Cl)ccc2N(Cc2ccccc2)S3(=O)=O)cc1OC | 0 | 0 | 0 | 0 | -
CC(C)(C)C(=O)C1C(C(C)(C)C)=CC(c2ccccc2)=CC1(C)c1ccccc1 (stereo not drawn) | 0 | - | - | - | -
Cc1cc(C)c2oc(-c3ccc(C)c(NC(=O)/C=C/c4ccco4)c3)nc2c1 | ? | -36 | 0 | 0 | ?
O=C(NCc1ccco1)c1ccc2c(c1)N(Cc1ccccc1)C(=O)c1ccccc1S2 | ? | -28 | ? | ? | ?
COc1cc2c(cc1-c1ccco1)OCC(C)(C)CC2CO (stereo not drawn) | - | 0 | - | - | -
CN1CC2(CCN(C(=O)c3ccccc3-c3nn[nH]n3)CC2)CC1C(=O)O (stereo not drawn) | 0 | -38 | 0 | 0 | 0
Cc1ccc(CCNC(=O)c2nn(C)c3c2CSc2ccccc2-3)cc1 | ? | -29 | 0 | 0 | 0
COc1cc2ncnc(Nc3cccc(I)c3)c2cc1OC | - | -33 | - | 0 | 12µM
CC(=O)Nc1nc2ccccc2n1Cc1ccccc1Cl | 0 | - | - | - | -
COc1ccc(S(=O)(=O)N(CC(=O)NC(C)c2ccccc2)c2ccc(C)cc2)cc1OC (stereo not drawn) | 0 | -33 | 0 | 0 | ?
O=C(Nc1ccc2nc3n(c(=O)c2c1)CCCCC3)c1cccc(C(F)(F)F)c1 | 0 | -25 | 0 | ? | 0
CC(C)CNC(=O)c1ccnc(-c2nnc3ccc(Nc4ccccc4)nn23)c1 | ? | -28 | 0 | 0 | ?
O=C(c1ccc2ccccc2c1)N1C[C@@H]2C[C@H](C1)c1ccc(NS(=O)(=O)c3cccc(F)c3)c(=O)n1C2 | 0 | 0 | 0 | 0 | -
Cc1oc(-c2ccc(C(=O)NCc3ccc(N(C)C)cc3)cc2)nc1COc1ccccc1 | ? | -25 | 0 | 0 | 0
Cc1ccc(-c2noc([C@@H]3Cc4nc[nH]c4CN3C(=O)NC(C)C)n2)cc1 | ? | 0 | ? | 0 | -
COc1ccc(-c2nc(SCC(=O)Nc3cccc(C(C)=O)c3)n[nH]2)cc1 | 0 | -33 | 0 | 0 | ?
SMILES | KDM5B inhibitor | IP6K1 inh | SNCA expr inhib | HEK293 viab | IP6K1 inh cnf
CCCc1nn(-c2ccccc2C)c(OC(C)=O)c1-c1ccc(NC(C)=O)cc1 | 0 | 0 | 0 | 0 | -
O=C(NCc1cccnc1)c1cc(-c2ccccc2F)cc2c1OCCN2Cc1cccnc1 | 28µM | -28 | 0 | ? | ?
CCOc1cc(-c2ccc(OC(=O)c3ccc(C)cc3)c(OC)c2)cc(=O)c2c(C)oc(C)c12 | ? | -27 | 0 | 0 | 0
Cc1[nH]c(-c2ccccc2)nc1C(=O)N[C@H](c1cnn(C)c1)C1CC(O)C1 (stereo partly drawn) | 0 | 0 | 0 | 0 | -
O=C([C@@H]1C[C@H](Oc2ccccc2)CN1C(=O)c1ccsc1)N1CCOCC1 | 0 | 0 | 0 | 0 | -
O=C1CC(c2ccccc2)N(C(=O)CNC(=O)c2ccc3[nH]ccc3c2)CCCCCN1 (stereo not drawn) | ? | 0 | 0 | 0 | -
O=C(NC1CC1)c1cc(-c2ccccc2F)cc2c1OCCN2Cc1cccnc1 | 32µM | -26 | 0 | ? | ?
O=C(c1ccc(Cl)nc1)N1CCCN(c2ccc3nnc(C4CC4)n3n2)CC1 | - | 0 | - | - | -
COc1ccc2cc(C(=O)N3CC4CC(C3)[C@H]3CCCC(=O)N3C4)[nH]c2c1 (stereo partly drawn) | 0 | 0 | 0 | 0 | -
CNC(=O)c1cc(-c2ccc(CO)cc2)cc2c1OCCN2Cc1cccnc1 | 28µM | -26 | 0 | 0 | 0
COc1ccc(C(=O)N2CCC(c3n[nH]c(=O)n3Cc3ccc(F)cc3)CC2)cc1F | 0 | 0 | 0 | 0 | -
c1ccc(CN2Cc3[nH]cnc3C[C@H]2c2nc(-c3ccccc3)no2)cc1 | ? | 0 | 0 | 0 | -
COc1cc(Br)c(C2CC(=O)NC(C)=C2C(=O)OCc2ccc(C)cc2)cc1OC (stereo not drawn) | 0 | - | - | - | -
O=C(Nc1ccc(Br)cc1)c1cc(S(=O)(=O)NC2CCCC2)ccc1F | 0 | -35 | 0 | 0 | 0
O=C(NCc1ccc(Cl)cc1)c1ccc2nnc(Cc3ccc(Cl)cc3)n2c1 | - | 0 | ? | 0 | -
Cc1cccc(C)c1-n1c(=O)c2cnc(Nc3ccc(N4CCN(C)CC4)cc3)nc2n2c3ccccc3nc12 | - | 0 | - | ? | -
COc1cc2ncnc(Nc3cc(Br)c(O)c(Br)c3)c2cc1OC | - | 0 | 0 | 0 | ?
Cc1c(Cn2c(C)nc3c(C(=O)O)cc(N4CCOCC4)cc32)cccc1C(F)(F)F | - | 0 | 0 | 0 | 0
COc1ccc(CCNc2nc3c(-c4cccc(C)c4)nnn3c3ccccc23)cc1OC | ? | -32 | 0 | ? | 0
CNc1nc2c(s1)C(c1ccc(Cl)cc1)CC(=O)N2 (stereo not drawn) | 32µM | -28 | 0 | 0 | 16µM
COC(=O)c1cccc(NC2=NS(=O)(=O)c3ccccc32)c1 | 0 | -40 | 0 | 0 | ?
Cc1nc(NCCCNC2CCCCC2)c2cnn(C)c2n1 | 0 | - | - | - | -
CNC(=O)c1cc(C2CC2)nc2onc(C3CCN(C(=O)Nc4ccc(Cl)cc4)C3)c12 (stereo not drawn) | - | 0 | - | - | -
CCOC(=O)c1ccccc1NC(=O)COc1ccccc1-c1nnc(-c2ccccc2)o1 | 0 | 0 | ? | ? | -
O=C(Nc1ccc(F)cc1)c1ccccc1-c1ccccc1 | 0 | - | - | - | -
SMILES | KDM5B inhibitor | IP6K1 inh | SNCA expr inhib | HEK293 viab | IP6K1 inh cnf
Cc1cc(SCc2sc(-c3ccc(C(F)(F)F)cc3)nc2C)ccc1OCC(=O)O | - | -29 | 0 | 0 | 10µM
CCC(NC(=O)Cn1cnc2sc(C)c(-c3ccccc3)c2c1=O)c1ccc(C)cc1 (stereo not drawn) | 0 | - | - | - | -
COc1ccc2nc(N3CCN(C(=O)CS(=O)(=O)c4ccc(C)cc4)CC3)sc2c1 | 0 | -29 | 0 | 0 | 0
O=C(C1CCOCC1)N1CCC2(CN[S+](=O)([O-])c3cnccc3O2)C1 (stereo not drawn) | 0 | 0 | 0 | 0 | -
CC(=O)N1CCN(C(=O)Cn2c(NCc3ccccc3)nc3ccccc32)CC1 | 0 | - | - | - | -
Cc1ccc(C(=O)NC2CCCN(c3ccc(C(F)(F)F)cn3)C2)cn1 (stereo not drawn) | 0 | - | - | - | -
CC(C)c1ccc(C(=O)NC(=S)NCCCO)cc1 | 0 | - | - | - | -
Nc1nnnn1NCc1cc(Cl)ccc1OCc1ccc(F)cc1Cl | 0 | - | - | - | -
CCn1c(=O)c2cc(C(=O)N(CC(C)C)CC(C)C)sc2c2ccccc21 | 0 | -26 | 0 | 0 | 0
